{
  "source": "PubChem BioAssay (NCATS)",
  "note": "Records with an inconclusive call do not appear. Entries that show only a call come without a potency. Active and inactive are the calls of the source. The call rests on the fitted dose curve; in most records, active means well fitted curve in the direction sought with a large enough effect; inconclusive means small, poorly fitted or top-dose-only effect, or another doubt; inactive means no such curve, though single readings can be large; an effect the other way counts as inactive or inconclusive. Numbered stars: 1 amine (or outer) side, 2 acyl side, 3 side chain; on linkers, the order of the positions; unused ones are H or OH. Bridge positions count the residues as written; N and C are the ends. Square brackets hold non-standard residues; d marks the D form. Peptide text beside a SMILES is read from it. I, II: the chains in the order shown. Actinocin(9to1) = Cc1c2oc3c(C)ccc(C(=O)[*:1])c3nc-2c(C(=O)[*:2])c(N)c1=O; NMeV = CN[C@H](C(=O)O)C(C)C; Sar = CNCC(=O)O",
  "data": [
    {"assay": "MultiTox-Fluor Cytotoxicity Assay - LYMP1-001 - Dead Cells (AID 946);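 further: cells exposed to compound for 16 h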; further: potency means the concentration at half of the fitted maximal effect", "details": "LYMP1-001 lymphoblastoid cells, dead-cell protease fluorescence; series mostly up to 92.2 µM", "in_short": "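Seed 2500 LYMP1-001 cells/well, incubate 5 hr at 37 C; add compound, 16 hr at 37 C; add MultiTox-Fluor reagent, 60 min RT; read dead-cell fluorescence Ex/Em=485/520. Normalize to DMSO and 15 uM tetraoctylammonium bromide.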", "values": [
      {"smiles": "Oc1ccc(Cl)cc1Sc1cc(Cl)ccc1O", "Potency": "inactive"},
      {"smiles": "CC(=O)O[C@]1(C(C)=O)CC[C@H]2[C@@H]3C[C@H](C)C4=CC(=O)CC[C@]4(C)[C@H]3CC[C@@]21C", "Potency": "inactive"},
      {"smiles": "C[C@]12CC[C@@H]3c4ccc(O)cc4CC[C@H]3[C@@H]1CC[C@@H]2O", "Potency": "inactive"},
      {"smiles": "CC(O)C(=O)O", "note": "(stereo not given)", "Potency": "inactive"},
      {"smiles": "COc1cccc2c1C(=O)c1c(O)c3c(c(O)c1C2=O)C[C@@](O)(C(=O)CO)C[C@@H]3O[C@H]1C[C@H](N)[C@H](O)[C@H](C)O1", "Potency": "2510 nM (active)"},
      {"smiles": "O=C(O)CCCCC(=O)O", "Potency": "inactive"},
      {"smiles": "Cc1c2oc3c(C)ccc(C(=O)N[C@@H]4C(=O)N[C@H](C(C)C)C(=O)N5CCC[C@H]5C(=O)N(C)CC(=O)N(C)[C@@H](C(C)C)C(=O)O[C@@H]4C)c3nc-2c(C(=O)N[C@@H]2C(=O)N[C@H](C(C)C)C(=O)N3CCC[C@H]3C(=O)N(C)CC(=O)N(C)[C@@H](C(C)C)C(=O)O[C@@H]2C)c(N)c1=O", "note": "(I: T[dV]P[Sar][NMeV] / II: T[dV]P[Sar][NMeV]; ester I:1-I:C, II:1-II:C; linker I:N-II:N via Actinocin(9to1))", "Potency": "12.6 nM (active)"},
      {"smiles": "COc1cccc2c1C(=O)c1c(O)c3c(c(O)c1C2=O)C[C@@](O)(C(C)=O)C[C@@H]3O[C@H]1C[C@H](N)[C@H](O)[C@H](C)O1", "Potency": "501 nM (active)"}
    ]},
    {"assay": "MultiTox-Fluor Cytotoxicity Assay - LYMP1-001 - Live Cells (AID 947); further: potency means the concentration at half of the fitted maximal effect", "details": "LYMP1-001 lymphoblastoid cells, live-cell protease fluorescence viability; series mostly up to 92.2 µM", "values": [
      {"smiles": "CC(=O)O[C@]1(C(C)=O)CC[C@H]2[C@@H]3C[C@H](C)C4=CC(=O)CC[C@]4(C)[C@H]3CC[C@@]21C", "Potency": "inactive"},
      {"smiles": "C[C@]12CC[C@@H]3c4ccc(O)cc4CC[C@H]3[C@@H]1CC[C@@H]2O", "Potency": "inactive"},
      {"smiles": "CC(O)C(=O)O", "note": "(stereo not given)", "Potency": "inactive"},
      {"smiles": "COc1cccc2c1C(=O)c1c(O)c3c(c(O)c1C2=O)C[C@@](O)(C(=O)CO)C[C@@H]3O[C@H]1C[C@H](N)[C@H](O)[C@H](C)O1", "Potency": "1580 nM (active)"},
      {"smiles": "O=C(O)CCCCC(=O)O", "Potency": "inactive"},
      {"smiles": "COc1cccc2c1C(=O)c1c(O)c3c(c(O)c1C2=O)C[C@@](O)(C(C)=O)C[C@@H]3O[C@H]1C[C@H](N)[C@H](O)[C@H](C)O1", "Potency": "631 nM (active)"}
    ]},
    {"assay": "Cell Viability - LYMP1-002 - Assay at 16 hr (AID 948); further: potency means the concentration at half of the fitted maximal effect", "details": "LYMP1-002 lymphoblastoid cell viability; series mostly up to 92.2 µM", "in_short": "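Acute cytotoxicity is scored as a concentration-dependent fall in intracellular ATP in a human lymphoblastoid line (LYMP1-002) after 16 hr compound exposure at 37 C, measured by luciferase luminescence.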", "values": [
      {"smiles": "CC(=O)O[C@]1(C(C)=O)CC[C@H]2[C@@H]3C[C@H](C)C4=CC(=O)CC[C@]4(C)[C@H]3CC[C@@]21C", "Potency": "inactive"},
      {"smiles": "C[C@]12CC[C@@H]3c4ccc(O)cc4CC[C@H]3[C@@H]1CC[C@@H]2O", "Potency": "inactive"},
      {"smiles": "CC(O)C(=O)O", "note": "(stereo not given)", "Potency": "inactive"},
      {"smiles": "COc1cccc2c1C(=O)c1c(O)c3c(c(O)c1C2=O)C[C@@](O)(C(=O)CO)C[C@@H]3O[C@H]1C[C@H](N)[C@H](O)[C@H](C)O1", "Potency": "3160 nM (active)"},
      {"smiles": "O=C(O)CCCCC(=O)O", "Potency": "inactive"},
      {"smiles": "COc1cccc2c1C(=O)c1c(O)c3c(c(O)c1C2=O)C[C@@](O)(C(C)=O)C[C@@H]3O[C@H]1C[C@H](N)[C@H](O)[C@H](C)O1", "Potency": "794 nM (active)"}
    ]}
  ]
}
